Among all 16,000 compounds or so, about 5,100 (32%) were called active. Roughly 25% stayed inconclusive and do not appear here. Calls come from the whole dose curve; as a rule, active = well fitted curve in the direction sought with a large enough effect; inconclusive = small, poorly fitted or top-dose-only effect, or effect the other way; inactive = no such curve, though single readings can be large or run the other way. Some of the results follow.
% is set by controls: 0 for no effect and ±100 for the full control effect.

For the test, the target named is Cytochrome P450 3A4 (Homo sapiens) (UniProt P08684). Description: Cytochrome panel assay with activity outcomes. Particulars: recombinant CYP, pro-luciferin dealkylation, luminescence, p450-cyp3a4; series mostly up to 57.1 µM; activity, negative = inhibition: at the top concentration.
Cytochrome P450 3A4 (Homo sapiens), sequence (P08684 whole entry, looked up): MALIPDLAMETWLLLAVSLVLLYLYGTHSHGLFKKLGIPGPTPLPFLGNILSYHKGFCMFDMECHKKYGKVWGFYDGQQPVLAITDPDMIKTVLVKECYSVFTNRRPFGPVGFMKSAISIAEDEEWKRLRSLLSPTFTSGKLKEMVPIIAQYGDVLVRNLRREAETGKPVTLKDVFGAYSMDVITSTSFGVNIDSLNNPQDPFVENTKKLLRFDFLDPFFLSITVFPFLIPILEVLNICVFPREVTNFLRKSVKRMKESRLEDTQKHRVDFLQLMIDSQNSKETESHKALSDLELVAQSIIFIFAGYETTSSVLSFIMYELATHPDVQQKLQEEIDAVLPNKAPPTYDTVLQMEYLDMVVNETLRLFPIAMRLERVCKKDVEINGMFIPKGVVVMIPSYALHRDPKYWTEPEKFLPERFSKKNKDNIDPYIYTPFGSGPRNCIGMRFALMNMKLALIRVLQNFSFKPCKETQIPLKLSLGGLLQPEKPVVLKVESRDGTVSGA
For the compound `Cc1ccc(SCC(=O)NNC(=O)C2CCCCC2)cc1`, the AC50 (usually the midpoint of the concentration-response curve, whichever way the signal moves) is 7.94 µM (active). Take `COc1ccc(CC(=O)Nc2ccc(-c3nnc(-c4ccccc4)o3)cc2)cc1`: the “activity, negative = inhibition” value is 7.9% (inactive). With `CCN(CC)c1ccc2c(c1)OC(N)=C(C#N)C2c1cccnc1` (stereo unspecified), the AC50 was 0.891 µM (active). Still for that read-out and setting: the figure for `CCC(=O)Nc1cccc(NC(=O)c2cccc([N+](=O)[O-])c2)c1` is 22.4 µM (active). Regarding `N=C(N)SCc1cccc(-c2nc3ccccc3c(=O)o2)c1`, the activity, negative = inhibition is -20.1% [at 11.4 µM] (inactive). Consider `COc1ccccc1CNc1ncncc1-c1ccccc1C(F)(F)F`, for which the AC50 was 0.0794 µM (active). As to `O=C(O)c1cccc(C(=O)O)c1S(=O)Cc1ccccc1` (stereo unspecified), the activity, negative = inhibition was -7.75% [at 11.4 µM] (inactive). As for `CN(C)CC(CN(C)C)c1ccccn1`, the “activity, negative = inhibition” value is -2.93% [at 11.4 µM] (inactive). Consider `Clc1ccc(/C=N/Nc2nnc(-c3ncc[nH]3)c3ccccc23)cc1`, for which the AC50 was 15.8 µM (active). Regarding `CCn1c(COc2ccccc2)nnc1SCC(=O)c1cccc([N+](=O)[O-])c1`, the AC50 is 12.6 µM (active). As for `CCC(=O)c1ccc(OCc2ccc(C(=O)OC)cc2)c(OC)c1`, the AC50 was 4.47 µM (active). Take `CCCC(CCC)C(=O)NNc1cc(=O)c2c(=O)n(C)c(=O)n(C)c2[nH]1`: the “activity, negative = inhibition” value is -11.1% (inactive). Consider `CN(C(=S)Nc1ccccc1F)C1(c2ccccc2Cl)CCCCC1=O` (stereo unspecified), for which the activity, negative = inhibition is -21.2% [at 2.29 µM] (inactive). Same read-out and setting: as for `COC(=O)[C@@H]1O[C@@H](SCCN)[C@@H](O)[C@H](O)[C@H]1O`, the figure is -3.54% [at 11.4 µM] (inactive); as for `Cn1c(=O)c2c(nc(Cc3ccccc3)n2CC(=O)O)n(C)c1=O`, -2.47% [at 11.4 µM] (inactive). Regarding `Nc1[nH]c(=S)[nH]c(=O)c1N=Nc1c(Br)cc(S(N)(=O)=O)cc1Br`, the activity, negative = inhibition is -21% [at 11.4 µM] (inactive). For the compound `Cc1cc2ccccc2n1CCNC(=O)c1ccccc1`, the AC50 is 3.98 µM (active). The same measure, in the same setting: as for `CC(C)(CO)Cc1cc(C(C)(C)C)c(O)c(C(C)(C)C)c1`, the figure is 2.51 µM (active). For the compound `CCCNc1[nH]c(=O)n(C)c(=O)c1N=O`, the activity, negative = inhibition is -16% [at 2.29 µM] (inactive). Regarding `O=c1c2c(-c3cccs3)csc2[nH]c(=S)n1-c1ccccc1`, the AC50 is 14.1 µM (active). On to `COc1ccc(-c2cc(-c3c(O)c(OC)c4occc4c3OC)[nH]n2)cc1OC`, for which the AC50 was 7.94 µM (active). With `COC(=O)c1c(-c2cc(OC)c(OC)c(OC)c2)c2ccc(OCc3ccccn3)cc2c(=O)n1-c1ccc(N)cc1`, the AC50 was 0.398 µM (active). On to `COc1ccc(-c2nc3ccccc3c(=O)n2N)cc1`, for which the activity, negative = inhibition was -5.9% [at 11.4 µM] (inactive). The same measure, in the same setting: as for `N[C@@H](Cc1cccc([N+](=O)[O-])c1)C(=O)O`, the figure is -9.82% [at 11.4 µM] (inactive). Take `CSc1nc(C)c2c(n1)N(c1ccc(C(F)(F)F)cc1)CC2`: the “activity, negative = inhibition” value was -9.83% (inactive). Still for that read-out and setting: as for `O=C(NCCc1ccc(O)cc1)c1ccc(Cl)cc1`, the figure is 1.62% [at 2.29 µM] (inactive). Regarding `COc1ccccc1N1CCN(CCCCNC(=O)c2ccc(-c3ccc(C(C)=O)cc3)cc2)CC1`, the “activity, negative = inhibition” value is -14.3% (inactive). Turning to `COC(=O)[C@H](C)[C@H]1C[C@]1(C)[C@H](NC(=O)OCc1ccccc1)c1ccccc1`, the AC50 was 7.94 µM (active). `CCC(C#CCN1CCCCC1)(CC)OCCC#N`: the “activity, negative = inhibition” value is -12.9% (inactive). With `COc1ncc2nc(-c3ccc(Cl)cc3)c(=O)n(C)c2n1`, the AC50 was 25.1 µM (active). `COC(=O)CSc1nnc(C)n1-c1cccc(OC)c1`: the “activity, negative = inhibition” value was -15% (inactive).

With `FC(F)(F)c1ccccc1-c1cncnc1NCCN1CCOCC1`, the AC50 was 0.794 µM (active). Turning to `O=c1c2c(-c3cccs3)csc2ncn1-c1ccc(Br)cc1`, the activity, negative = inhibition was -3.71% [at 2.29 µM] (inactive). In the case of `O=C(CCC1CCCCC1)Nc1c2c(nn1-c1ccc(F)cc1)CS(=O)(=O)C2`, the AC50 was 5.62 µM (active). With `NCCSCCc1ccccc1`, the activity, negative = inhibition is -8.42% [at 11.4 µM] (inactive). Same read-out and setting: as for `CCOC(=O)c1c(C)c(C)n2c1NC(=O)C2`, the figure is -20.8% [at 11.4 µM] (inactive). Regarding `O=C(COc1ccc(Cl)cc1)N(Cc1ccccc1)c1ccccn1`, the AC50 was 22.4 µM (active). On the same count and under the same terms, as for `Cn1cccc1C(=O)N1CCC[C@@]2(CCN(Cc3nccs3)C2)C1`, the figure is 15.8 µM (active).

Regarding `O=C(Nc1c2c(nn1-c1ccc(F)cc1)CS(=O)(=O)C2)C12CC3CC(CC(C3)C1)C2`, the AC50 was 8.91 µM (active). As to `c1ccc2c(CC3NCCN3)cccc2c1`, the activity, negative = inhibition is -5.75% [at 11.4 µM] (inactive). For the compound `CS(=O)c1ccccc1-c1nc(-c2cc(C(F)(F)F)cc(C(F)(F)F)c2)no1` (stereo unspecified), the activity, negative = inhibition is 15.3% [at 2.29 µM] (inactive).

For the compound `Cc1cccc(-n2c(=O)c3c(n4cnnc24)-c2ccccc2CC32CCCCC2)c1`, the activity, negative = inhibition is -17.5% [at 2.29 µM] (inactive). For the compound `O=C(CNS(=O)(=O)c1ccc(Br)s1)N1CCC(N2CCCCC2)CC1`, the “activity, negative = inhibition” value is -12.4% (inactive). Same read-out and setting: as for `CCOc1cccc(NC(=O)CSc2nc(C)c3c(c2C#N)CCCC3)c1`, the figure is -6.34% [at 11.4 µM] (inactive); as for `Cc1ccc(-c2ncccc2OC(=O)C23CC4CC(CC(C4)C2)C3)cc1`, -12.5% [at 2.29 µM] (inactive). Still for that read-out and setting: the figure for `Cc1noc(C)c1-c1nccc(N2CCOCC2)n1` is -9.81% (inactive); for `O=C(c1cccc(F)c1)N1CCC2(CCN(Cc3ccccc3)CC2)CC1` it is 16% (inactive). As for `C[N+](C)(N)CCC[N+](C)(C)N`, the activity, negative = inhibition was -4.61% [at 11.4 µM] (inactive). Regarding `CN1CCN(c2ncc3nc(-c4cccs4)c(=O)n(CCc4ccccc4)c3n2)CC1`, the AC50 was 20 µM (active). For the compound `C[C@H](C[C@H](N)C(=O)O)C(=O)O`, the “activity, negative = inhibition” value was -6.08% (inactive). `N#C/C(=C\Nc1ccccn1)C(=O)c1ccco1`: the activity, negative = inhibition was -18.7% [at 11.4 µM] (inactive). The same measure, in the same setting: as for `CC1(C)CC(O)CC(C)(C)N1CC(O)COCCOc1ccc(Br)cc1` (stereo unspecified), the figure is -11.2% (inactive); as for `COCCn1c(=O)c(-c2ccc(Cl)cc2)nc2cnc(N3CCOCC3)nc21`, 14.4% (inactive).

For the compound `CCOC(=O)c1sc2nc3c(cc2c1N)COC(C)(CC)C3` (stereo unspecified), the activity, negative = inhibition is 1.93% [at 11.4 µM] (inactive). For the compound `C[N@+]1(CCC(=O)c2ccccc2)CC[C@H]2CC[C@H](C2)C1`, the activity, negative = inhibition is -5.07% [at 11.4 µM] (inactive).

On to `COc1cccc(C(CC(=O)Nc2cccc3ccccc23)NC(=O)c2ccccc2)c1` (stereo unspecified), for which the AC50 was 2.24 µM (active).

The record behind these values is PubChem BioAssay AID1851 (National Center for Advancing Translational Sciences (NCATS), 2009).
